Screening data deposited in PubChem BioAssay by National Center for Advancing Translational Sciences (NCATS).
Luciferase inh: Firefly luciferase inhibition profiling of diverse chemical library using quantitative high-throughput screening; Luciferin 4-monooxygenase (Photinus pyralis), P08659; purified P. pyralis luciferase, luminescence, biochemical; Potency, µM (highest dose often 115 µM), usual class: inhibitors; 2.5% of 76,000 active; AID 1347043, 2019; also: nearly all actives have a fitted effect of over 65% in size
Target sequence (P08659 whole entry, looked up): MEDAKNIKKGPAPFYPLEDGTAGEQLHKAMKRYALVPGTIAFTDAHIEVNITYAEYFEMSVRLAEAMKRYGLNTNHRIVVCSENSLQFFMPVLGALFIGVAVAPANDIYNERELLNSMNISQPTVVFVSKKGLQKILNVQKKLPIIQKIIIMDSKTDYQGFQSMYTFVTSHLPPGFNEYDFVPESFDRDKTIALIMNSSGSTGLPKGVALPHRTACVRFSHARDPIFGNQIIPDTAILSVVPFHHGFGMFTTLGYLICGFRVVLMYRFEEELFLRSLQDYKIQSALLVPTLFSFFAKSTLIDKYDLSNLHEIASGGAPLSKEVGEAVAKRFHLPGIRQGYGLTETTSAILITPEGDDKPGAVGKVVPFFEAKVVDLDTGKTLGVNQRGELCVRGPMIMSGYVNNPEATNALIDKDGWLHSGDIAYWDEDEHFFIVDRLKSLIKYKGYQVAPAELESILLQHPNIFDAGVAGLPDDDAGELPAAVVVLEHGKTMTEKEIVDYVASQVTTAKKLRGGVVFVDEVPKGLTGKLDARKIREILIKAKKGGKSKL
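Luminescence read by CCD imaging after purified firefly luciferase (10nM final) was added to substrate buffer holding 10uM D-luciferin and 10uM ATP, pH 7.5, pre-dosed with compound.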
NPR1 antag: Natriuretic polypeptide receptor (hNpr1) antagonism - Primary qHTS | Atrial natriuretic peptide receptor 1 (Homo sapiens), P16066 | HEK293 hNpr1 GloSensor cGMP, ANP-stimulated luminescence | Potency, µM (top dose mostly 46.3 µM), usual class: inhibitors | 1.6% of 76,000 active | AID 1347048, 2019; calls by dose curve; also: nearly all actives have a fitted effect of over 60% in size
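Compound pre-incubated 30 min at room temperature on GloSensor-loaded HEK293 cells stably carrying hNpr1 and the pGS-40F cGMP biosensor. Stimulation uses hNppA at 0.1 nM final; luminescence is taken at baseline and 20 min post-agonist.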
HEK cytotox: Cytotoxic Profiling in HEK 293 Cell Line of Diverse Libraries Using Quantitative High-Throughput Screening; HEK 293 viability, ATP luminescence (CellTiter-Glo), 48-72 h; Potency, µM (series often up to 115 µM), usual class: inhibitors; 6.6% of 94,000 active; AID 1345083, 2018; also: nearly all actives have a fitted effect of over 60% in size
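Cytotoxicity was scored by loss of ATP-coupled luminescence (CellTiter-Glo) in HEK 293 cells. Compound treatment ran 48 or 72 hr at 37 degree Celsius, 5% CO2, 95% humidity.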
NIH3T3 tox: Cytotoxic Profiling in NIH 3T3 Cell Line of Diverse Libraries Using Quantitative High-Throughput Screening | NIH 3T3 viability, CellTiter-Glo ATP luminescence, 48-72 h | Potency, µM (titrated, usually from 96.7 µM), most hits filed as inhibitors | 4.3% of 94,000 active; also: nearly all actives have a fitted effect of over 55% in size
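Luminescent ATP readout (CellTiter-Glo, 10 min RT) after 48 or 72 hr compound exposure of NIH 3T3 cells seeded at 400 cells/well in 1536-well format; quantitative HTS.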
GPT2 inhibitor: Primary qHTS assay for inhibitors of Glutamate pyruvate transaminase 2 (GPT2); Potency, µM (top dose mostly 57.7 µM), usual class: inhibitors; Alanine aminotransferase 2 (Homo sapiens), Q8TD30; Recombinant GPT2, coupled pyruvate oxidase/HRP Amplex Red fluorescence; 0.25% of 100,000 active; also: nearly all actives have a fitted effect of over 60% in size
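Fluorescence of coupled pyruvate oxidase/HRP/Amplex Red system (50uM Amplex, 30 min, dark) reports pyruvate formed by GPT2. Enzyme reaction: 10ng/uL GPT2, 2mM L-alanine, 250uM a-KG, 30 min room temperature, pH 7.5; 50uM AOA control.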
Hits are given with their value; - = inactive; ? = inconclusive; . = no result given; ! = repeats disagree; [ ] = remark or other dose. An excerpt weighted towards active compounds, which were near 10% of everything screened. Unless noted, calls follow the shape of the dose curve; as a rule, active = well fitted curve in the direction sought with a large enough effect; inconclusive = small, poorly fitted or top-dose-only effect, or another doubt; inactive = no such curve, though single readings can be large; an effect the other way counts as inactive or inconclusive.

SMILES | Luciferase inh | NPR1 antag | HEK cytotox | NIH3T3 tox | GPT2 inhibitor
Cc1noc2c(NCc3cnccn3)cc(-c3ccccc3)nc12 | - | - | - | ? | -
Cc1ccncc1-c1c(C)nn2c1N(C(=O)c1cccc(Cl)c1)CCC2 | - | - | - | ? | -
Cn1cnc(S(=O)(=O)N2CCCC(Cc3noc(-c4ccccc4)n3)C2)c1 (stereo not drawn) | 35.5µM | - | ? | ? | ?
CNC(=O)N1CCC(C2CCN(C(=O)CCCc3ccccc3)C2)CC1 (stereo not drawn) | 25µM | - | - | - | -
O=C(Nc1cccc(-c2nnc3n2CCCC3)c1)c1cc(C2CC2)[nH]n1 | 20µM | ? | - | - | -
COc1ccccc1-c1cccc(CN2CCC(N[S+](=O)([O-])c3cccs3)CC2)c1 | . | . | ? | ? | -
CCc1cccc2c(C(CC(=O)N3CCCC3)c3cccc([N+](=O)[O-])c3)c[nH]c12 (stereo not drawn) | - | - | ? | 28.2µM | -
COC(=O)C1=C(C)N=C2SC=C(CC(=O)NCC3CCCO3)N2C1c1ccccc1F (stereo not drawn) | - | - | - | - | -
COc1ccccc1-c1ccc(CN2CCC(NC(=O)Cc3cccc(Cl)c3)C2)cc1 (stereo not drawn) | . | . | ? | ? | -
CCNC(=O)c1coc(COc2ccc3c(c2)C(c2cccc(F)c2)N(C(=O)C(C)C)CC3)n1 (stereo not drawn) | - | - | 40µM | ? | -
COc1ccc(S(=O)(=O)N2CCc3c(C(=O)NCc4ccccn4)cccc32)cc1 | - | ? | 35.5µM | ? | -
Cc1ncoc1C(=O)NCC1Cn2cccc2CN1Cc1ccccc1 (stereo not drawn) | - | - | ? | - | -
O=C(Cc1c[nH]c2ncc(-c3ccncc3)cc12)NCc1cccnc1 | - | - | ? | 79µM | -
COc1ccc(-c2noc([C@@H]3C[C@@H](O)CN3C3CCCCC3)n2)cc1 | 71µM | - | ? | ? | ?
COc1ccc2nc3n(c2c1)[C@@H](CNC(=O)c1ccc(C#N)cc1)COC3 | - | - | - | 89µM | -
COc1ccccc1-c1ccc(CN2CCC(NC(=O)Cc3ccccc3)C2)cc1 (stereo not drawn) | . | . | 40µM | 35µM | .
CC1=C[C@@H](CNCCN(C)C)[C@H](C(C)C)C[C@H]1Cc1nnc(C)o1 | - | - | - | - | -
COc1ccc(CN2CCCC(c3cc(=O)[nH]c(C)n3)C2)c(OC)c1C (stereo not drawn) | - | - | 45µM | ? | -
CC1CCCN(CCCNC(=O)c2cc3c(s2)CN(C2CCCC2)C3)C1 (stereo not drawn) | - | - | - | - | -
O=C1N(c2ccccc2)c2ccccc2C12CCN(Cc1ccc(C(F)(F)F)cc1)C2 (stereo not drawn) | . | . | 50µM | ? | -
O=C(NC1CCCCC1)C1CN(S(=O)(=O)c2cccc(F)c2)CC12CCOCC2 (stereo not drawn) | - | - | - | ? | -
CC1CN(c2ccccc2C#N)C(=O)CN1C(=O)Cc1c[nH]c(=O)[nH]c1=O (stereo not drawn) | - | - | - | - | -
Fc1cccc(-c2cc(-c3cn[nH]c3)c3cncn3c2)c1 | - | - | ? | ? | -
CCOC(=O)N1CCC(CN(Cc2ccc(Cl)cc2)Cc2ccc([N+](=O)[O-])s2)C1 (stereo not drawn) | . | . | . | . | -
CSc1cccc(NC(=O)C2CCCN(c3cnc4nc(C)c(C)nc4c3)C2)c1 (stereo not drawn) | - | - | - | - | -
SMILES | Luciferase inh | NPR1 antag | HEK cytotox | NIH3T3 tox | GPT2 inhibitor
COCCn1c(=O)c2c(n1Cc1ccccc1)CN(C(=O)c1cc3ccccc3n1C)CC2 | - | - | - | 28.2µM | -
Cc1cnc(-c2ccncc2)n1CCC1CCN(C(=O)C(C)Oc2ccccc2)CC1 (stereo not drawn) | . | . | 45µM | ? | -
O=C(NC1CCCN(c2cc(-c3ccccc3)[nH]n2)C1)c1ccc2nc[nH]c2c1 (stereo not drawn) | 31.6µM | - | - | - | -
COc1ccc(S(=O)(=O)N2CCc3c(C(=O)NCCc4cccs4)cccc32)cc1 | - | ? | 25.1µM | - | -
COCc1ccc2c(c1)c(OC(C)(C)C(=O)N1CCOCC1)nn2Cc1cccc(OC)c1 | - | - | - | 3.98µM | -
COc1cc(NC(=O)CN2C(=O)C(c3ccccc3)=NC23CCCC3)cc(OC)c1OC | - | - | ? | ? | -
CC(=O)Nc1ccc(C(=O)N2CCC3(CC2)N=C(c2ccccc2)NO3)cc1 | 35.5µM | - | - | - | -
O=C(NCc1cccc(Cl)c1)c1ccc2nnc(CC3CC3)n2c1 | . | . | ? | ? | -
O=C(CNC(=O)c1ccc(-c2cccc(C(F)(F)F)c2)cc1)NCC(F)(F)F | . | . | ? | - | -
CSc1ccc(-c2cccc(C(=O)NCC(=O)NCc3cccc(C(F)(F)F)c3)c2)cc1 | . | . | 39.8µM | ? | -
CC(C)Oc1cccc(-c2nc(C(=O)Nc3ccc(F)cc3)cs2)c1 | ? | - | ? | ? | -
O=C(CC1CCCC1)N1CCC2(CC1)C(=O)N(c1cccc(F)c1)C2c1ccccc1 (stereo not drawn) | . | . | ? | ? | -
Cc1nc2cccnc2n1CC1CCCN(C(=O)Nc2ccccc2Cl)C1 (stereo not drawn) | - | - | - | - | -
Cc1ccccc1CN1Cc2nc(-c3cccc(C(N)=O)c3)ccc2OCC1=O | - | - | 71µM | ? | -
Cc1nn(-c2ccccc2)c2c1C(C(C)C)N(C1CCN(C(=O)c3ccc(F)cc3)C1)C2=O (stereo not drawn) | . | . | 44.7µM | ? | .
COc1ccc(Nc2ccnc(N3CCCC(C(=O)NCc4cccc(OC)c4)C3)n2)cc1 (stereo not drawn) | . | . | 25.1µM | 35.5µM | -
O=C(CCc1ccc(=O)[nH]n1)N[C@@H]1COCC[C@H]1Oc1ccccn1 | - | - | - | - | -
CN(C)c1ccc(CN2CCC3(C2)C(=O)N(C)c2ccccc23)cc1 (stereo not drawn) | - | - | 79µM | ? | -
Cc1cc(C)n(C)c(=O)c1C(=O)NC1CCCc2nc(-c3ccccc3)ncc21 (stereo not drawn) | - | - | - | - | -
Cc1ccc(-c2cc3c(=O)n(CCNC(=O)c4cc(Cl)ccc4F)ccn3n2)cc1C | - | - | - | - | -
O=C(c1ccc2c(c1)OCO2)N1CCCC2(CNc3ccccc3[S+](=O)([O-])N2)C1 (stereo not drawn) | - | - | - | - | -
CN(CCNC(=O)CCC[C@H]1NC[C@@H]2CC1CN(Cc1ccccc1)C2)C1CCCCC1 | - | - | - | - | -
COCCN1CCCCCC(O)c2cc(C(=O)NCc3cc(F)cc(F)c3)ccc21 (stereo not drawn) | - | - | ? | ? | -
